Only some compounds are listed: those with a hit (about 2.8% of all), similar ones and a draw of the others.
KDM5B inhibitor – inhibitors of human KDM5B histone demethylase; KDM5B demethylase, FDH-coupled NADH fluorescence (FDH is formaldehyde dehydrogenase); 2.6% of 220,000 active; Potency, µM (doses to about 57.7 µM), most hits filed as inhibitors; AID 1347165; Q9UGL1; active = well fitted inhibition curve with a large enough effect; inconclusive = small, poorly fitted or top-dose-only effect; inactive = no such curve, though single readings can be large or run the other way; note: potency is the fitted concentration of half-maximal effect; 0% is about no effect; nearly all actives have a fitted effect of over 70% in size
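Coupled FDH/NAD⁺ fluorescence readout. KDM5BΔAP 200 nM final; compound titration, 10 min RT preincubation; substrate mix 12.5 µM H3K4me3, 25 µM 2-OG, 50 µM Fe(II), 100 µM ascorbate, 0.25 mM NAD⁺, 0.25 U/mL FDH; ΔRFU over 30 min.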
IP6K1 inhibitor – inhibitors of human IP6K1; Q92551; IP6K1 kinase, ADP-Glo luminescence, 2 h; stronger effect = lower value; activity change, % (series mostly up to about 58 µM); 0.81% of 140,000 active; AID 1645851; in the data active = activity change below about -25%; note: % is set by controls: 0 for no effect and ±100 for the full control effect
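ADP-Glo luminescence measures ADP made by human IP6K1 during a 2 h RT reaction with ATP/IP6 (mix at 1.3 mM/130 uM); top library doses 57.5 and 19.1 uM final.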
Starred values were filed as active, the others as inactive.

Screening COc1ccc(-c2ccnc3nc(CC(C)C)nn23)cc1 returned KDM5B inhibitor inactive and IP6K1 inhibitor -4.
For O=C(NCC1CC1)c1cccc(OC2CN(C3CCN(Cc4ccccc4)CC3)C2)c1 the results were KDM5B inhibitor inactive and IP6K1 inhibitor -3.
CCOc1ccccc1CN1CCC2(CCN([S+](=O)([O-])c3cccc(C(F)(F)F)c3)CC2)Oc2ccccc21 was read as KDM5B inhibitor 13µM* and IP6K1 inhibitor 0.
`CN(Cc1cc(C2CC2)n[nH]1)c1nccc(-c2cccnc2)n1` gave KDM5B inhibitor 22µM* and IP6K1 inhibitor 29.
Screening COc1ccc(NC(=O)c2ccc3nc(-c4ccccn4)oc3c2)cc1 returned IP6K1 inhibitor 0.
For O=C(NC1CCCC1)C1CCCN(Cc2cccc(-c3cccs3)c2)C1 (stereo unspecified) the results were IP6K1 inhibitor -3.
CCCc1nn2c(=O)cc(COC(=O)c3cc(OC)c(OC)c(OC)c3)nc2s1 was read as KDM5B inhibitor inactive.
For Cn1nnnc1C1CCCN(C(=O)NC2CCCCC2)C1 (stereo unspecified) the results were KDM5B inhibitor inactive and IP6K1 inhibitor -7.
Cc1c(-c2ccccc2)[nH]c2c(CNC(=O)CCn3cnnn3)cc(Cl)cc12 was read as KDM5B inhibitor 25µM* and IP6K1 inhibitor -14.
COc1cc(OC)cc(C(=O)N2CCCC3(C2)Nc2cccnc2NC3=NC2CCCC2)c1 (stereo unspecified) was read as KDM5B inhibitor 28µM* and IP6K1 inhibitor 5.
For COC(=O)c1cc(NS(=O)(=O)c2ccc3ccccc3c2)cc(C(=O)OC)c1 the results were KDM5B inhibitor inactive.
Cc1nn(-c2ccc(F)cc2)c(Oc2cccc(F)c2)c1CCC(=O)N1CCSCC1 was read as KDM5B inhibitor inactive and IP6K1 inhibitor 2.
COc1cccc(-c2nc3cnccn3c2NCCC(=O)NC2CCCCCC2)c1 was read as KDM5B inhibitor 28µM* and IP6K1 inhibitor 2.
For CCOC(=O)[C@H]1[C@@H](O)C(=O)N(Cc2ccccc2)C12CCN(C(=O)Nc1ccc3c(c1)OCO3)CC2 the results were IP6K1 inhibitor 2.
`C1CNC(c2nc(CCOCC3CCOCC3)no2)C1` (stereo unspecified) gave KDM5B inhibitor inactive and IP6K1 inhibitor 24.
`COc1cccc2cc(CC(=O)c3ccc(C(C)C)cc3)c(=O)oc12` gave KDM5B inhibitor inactive.
For CCOc1cccc(-c2noc(-c3nnn4c3COC(c3cccc(OC)c3)C4)n2)c1 (stereo unspecified) the results were KDM5B inhibitor 25µM* and IP6K1 inhibitor 8.
`O=C(NCc1ccccc1)c1nc2c(o1)CCN(Cc1ccc(F)c(Cl)c1)CC2` gave KDM5B inhibitor 28µM* and IP6K1 inhibitor 2.
`CCCc1noc(-c2cccn3c(CNC(=O)c4ccc(OCC)cc4)nnc23)n1` gave KDM5B inhibitor inactive and IP6K1 inhibitor -1.
`O=C(NCc1ccc2c(c1)OCO2)c1nc(-c2cccnc2)c2cnccn12` gave KDM5B inhibitor 28µM* and IP6K1 inhibitor 1.
`COCCNC(=O)c1ccc2nnc(-c3ccc(Cl)cc3)n2c1` gave IP6K1 inhibitor -3.
For O=C(CCCc1c[nH]c2ccccc12)N1CCc2nc3cc(-c4ccccc4)[nH]n3c(=O)c2C1 the results were KDM5B inhibitor inconclusive and IP6K1 inhibitor 0.
CNC(=O)c1cc(C2CC2)nc2c1c(C1CCN(C(=O)c3cccc(Cl)c3)CC1)nn2C was read as IP6K1 inhibitor -8.
CCOc1ccc(-c2cc3c(=O)n(CCNC(=O)c4ccoc4)ccn3n2)cc1 was read as KDM5B inhibitor 22µM* and IP6K1 inhibitor -5.
For C[S+](=O)([O-])CCn1ncc2cc(OCc3cccc(-c4cccc(F)c4)c3)ccc21 the results were KDM5B inhibitor inconclusive and IP6K1 inhibitor 20.
Screening Cc1ccc(C(=O)COC(=O)c2cc(=O)[nH]c3ccc(C)cc23)cc1 returned KDM5B inhibitor inactive.
Screening O=C(NCc1cccs1)C1CCCN(Cc2cccc(-c3cccs3)c2)C1 (stereo unspecified) returned IP6K1 inhibitor 2.
For O=C(NCc1ccco1)N1CCCC2(C1)Nc1cccnc1NC2=NCc1ccccc1 (stereo unspecified) the results were KDM5B inhibitor 25µM* and IP6K1 inhibitor 1.
For Cc1ccc([S+](=O)([O-])NC2CCCN(c3ccc4nnc(C)n4n3)C2)cc1 (stereo unspecified) the results were IP6K1 inhibitor -4.
CN(Cc1ccccc1)C(=O)Cc1ccc(N(Cc2cccc(F)c2)C(=O)c2ccco2)cc1 was read as KDM5B inhibitor inactive and IP6K1 inhibitor -2.
Screening COc1ccc(C(=O)NCc2nnc3ccc(-c4ccccc4)nn23)c(C)c1 returned KDM5B inhibitor inconclusive and IP6K1 inhibitor 16.
CN(C)c1cccc(-c2nc(N3CCOCC3)cc3c2CN(Cc2cnn(C)c2)C3=O)c1 was read as KDM5B inhibitor inactive and IP6K1 inhibitor 10.
Screening CC(=O)Nc1cc(C(=O)N2CCC(C)CC2)c2ccc(C)nc2c1 returned KDM5B inhibitor 22µM* and IP6K1 inhibitor 12.
For Cc1ccc(C(O)Cn2ccn3nc(-c4ccc(F)cc4)cc3c2=O)cc1 (stereo unspecified) the results were KDM5B inhibitor 14µM* and IP6K1 inhibitor 2.
Screening Cn1cccc1-c1noc(C2CCN(C(=O)c3ccoc3)C2)n1 (stereo unspecified) returned IP6K1 inhibitor 8.
`CN1c2cc(C(=O)NCc3ccc(F)cc3)ccc2C(=O)N2CCCCCC21` (stereo unspecified) gave KDM5B inhibitor inconclusive and IP6K1 inhibitor 8.
For O=C1NCC(c2ccc(Cl)cc2)Cc2[nH]c(-c3ccc(O)cc3)nc21 (stereo unspecified) the results were KDM5B inhibitor 25µM* and IP6K1 inhibitor 1.
For CSc1nc(Cl)cc(Sc2ccc(C)cc2)n1 the results were KDM5B inhibitor inactive.
For CCOc1ccc(C2Cn3nnc(-c4nc(-c5cccc(Cl)c5)no4)c3CO2)cc1 (stereo unspecified) the results were KDM5B inhibitor inactive and IP6K1 inhibitor -1.
For CN(C)c1ccc(-c2noc([C@@H]3CCCN3Cc3cnc4ccccc4c3)n2)cn1 the results were KDM5B inhibitor 28µM* and IP6K1 inhibitor 18.
`O=C(c1ccc(N2CC[C@H](O)C2)nc1)N1CCC(N2CCOCC2)CC1` gave KDM5B inhibitor 25µM* and IP6K1 inhibitor 36.
For c1cncc(COc2cc3c(cn2)NCCN(Cc2ccc4[nH]ccc4c2)C3)c1 the results were KDM5B inhibitor inconclusive and IP6K1 inhibitor -20.
`Cc1cc(CNC(=O)c2cc(-c3ccco3)nc3c(Cl)cccc23)no1` gave KDM5B inhibitor 28µM* and IP6K1 inhibitor -6.
For Cc1cccc2c1O[C@H]1[C@H](CO)CN(C(=O)CCc3ccccc3)[C@@H]21 the results were IP6K1 inhibitor 13.
Screening COc1ccccc1-c1cccc(CN2CCCC(C(=O)NCc3ccccc3)C2)c1 (stereo unspecified) returned IP6K1 inhibitor 6.
`CN(C)c1ccc2ncc(Nc3ccccc3-c3ccccc3)n2n1` gave KDM5B inhibitor inactive and IP6K1 inhibitor -18.
